{"source": "the supplement of paper PMC7156485", "note": "A number with no mark means an inactive call.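 Also: TDF is a line of transformed human dermal fibroblasts of mesenchymal origin.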", "data": [{"system": "TDF", "experiment": "H1.0 immunofluorescence intensity relative to DMSO (% of DMSO); higher = stronger H1.0 induction, active = 120 or more", "conditions": "concentration: 10 µM; 24 h", "summary_of_the_method": "(§1)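 Cell number or H1.0 nuclear intensity appears as percent of the plate control, based on the median of replicates. Measurements came from HCC1569 and TDF cells exposed in triplicate to compounds at 10 µM for 24 h at 37 °C, then imaged in six fields per well at ×10. Positional effects were smoothed out of HCC1569 values.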", "values": [{"smiles": "CCC=CCC=CCC=CCC=CCC=CCC=CCCC(=O)OC(COCCCCCCCCCCCCCCCC)COP(=O)([O-])OCC[N+](C)(C)C", "note": "(centres undefined)", "H1.0 immunofluorescence intensity": 95.7}, {"smiles": "CCOC(=O)c1cnc2c(cnn2CC)c1NN=C(C)C.Cl", "note": "[Etazolate hydrochloride]", "H1.0 immunofluorescence intensity": 86.8}, {"smiles": "COC(=O)[C@H](Cc1ccc([N+](=O)[O-])cc1)NC(=O)c1cccc2ccccc12", "note": "[methyl (2S)-2-(1-naphthoylamino)-3-(4-nitrophenyl)propanoate]", "H1.0 immunofluorescence intensity": 100}, {"smiles": "CNCC(O)c1cccc(O)c1.Cl", "note": "(centres undefined) [Phenylephrine hydrochloride]", "H1.0 immunofluorescence intensity": 97.5}, {"smiles": "COc1cc2nc(N3CCN(C(=O)C4=CC5C=CC4CC5)CC3)nc(N)c2cc1OC", "note": "(centres undefined) [Prazobind]", "H1.0 immunofluorescence intensity": 95.3}, {"smiles": "CCC(C)SSc1ncc[nH]1", "note": "(centres undefined) [2-(sec-butyldisulfanyl)-1H-imidazole]", "H1.0 immunofluorescence intensity": 87.7}, {"smiles": "CC[C@H](NC(=O)c1c(O)c(-c2ccccc2)nc2ccccc12)c1ccccc1", "H1.0 immunofluorescence intensity": 97.8}, {"smiles": "Cc1ccc(-c2ncc(Cl)cc2-c2ccc(S(C)(=O)=O)cc2)cn1", "note": "[Etoricoxib]", "H1.0 immunofluorescence intensity": 101}, {"smiles": "CC(NC(=O)C(C#N)=Cc1ccc(O)c(O)c1)c1ccccc1", "note": "(centres undefined) [Tyrphostin AG 835]", "H1.0 immunofluorescence intensity": 75}]}, {"system": "HCC1569", "experiment": "H1.0 immunofluorescence intensity relative to DMSO (% of DMSO); higher = stronger H1.0 induction, active = 140 or more", "conditions": "concentration: 10 µM; 24 h", "summary_of_the_method": "as §1", "values": [{"smiles": "CCCNC(C)C(=O)Nc1ccccc1C.Cl", "note": "(centres undefined) [Prilocaine hydrochloride]", "H1.0 immunofluorescence intensity": 96.2}, {"smiles": "Cc1ccc(OCC(O)C(C)NC(C)C)c2c1CCC2.Cl", "note": "(centres undefined) [ICI 118,551 hydrochloride]", "H1.0 immunofluorescence intensity": 98.4}, {"smiles": "FC(F)(F)c1cc(NC(=S)Nc2ccc(Br)cc2-c2nn[nH]n2)cc(C(F)(F)F)c1", "H1.0 immunofluorescence intensity": 120}, {"smiles": "CCOC(=O)c1c(C)[nH]c(C=C2C(=O)Nc3ccccc32)c1C", "note": "[VEGF Receptor 2 Kinase Inhibitor I]", "H1.0 immunofluorescence intensity": 103}, {"smiles": "O=C([O-])c1cc2cc(Cc3cccnc3)ccc2o1.[Na+]", "note": "[Furegrelate sodium]", "H1.0 immunofluorescence intensity": 93.7}, {"smiles": "Nc1c(Br)cc(Br)cc1CNC1CCC(O)CC1", "note": "(centres undefined) [Ambroxol]", "H1.0 immunofluorescence intensity": 103}, {"smiles": "CCCCCC(O)C=CC1C(O)CC(O)C1CC=CCCCC(=O)O", "note": "(stereo not drawn) [8-Epi-prostaglandin F2a]", "H1.0 immunofluorescence intensity": 100}, {"smiles": "CCCCCCCCCCCCCC=CC(O)C(CO)NC(=O)CCCCCCCCCCCCCCC", "note": "(centres undefined) [C16 Ceramide]", "H1.0 immunofluorescence intensity": 97.5}, {"smiles": "CN1C(C)(C)CCCC1(C)C.O=C(O)C(O)C(O)C(=O)O", "note": "[Pempidine tartrate]", "H1.0 immunofluorescence intensity": 99.4}, {"smiles": "CS(=O)(=O)O.N=C(N)SCCc1ccc(OCc2ccc([N+](=O)[O-])cc2)cc1", "H1.0 immunofluorescence intensity": "158 (active)"}, {"smiles": "CCCCCCCCCCCCCCCC(=O)NC(CN1CCOCC1)C(O)c1ccccc1", "note": "(racemic)", "H1.0 immunofluorescence intensity": 102}, {"smiles": "COc1ccc(C=Cc2cc(OC)cc(=O)o2)cc1", "note": "[Yangonin]", "H1.0 immunofluorescence intensity": 100}, {"smiles": "Cl.Oc1ccc(Nc2nc(-c3ccc(Cl)cc3)cs2)cc1", "note": "[Sphingosine Kinase Inhibitor]", "H1.0 immunofluorescence intensity": "193 (active)"}, {"smiles": "CC(C)NCC(O)c1ccc2ccccc2c1.Cl", "note": "(centres undefined) [Pronethalol.HCl]", "H1.0 immunofluorescence intensity": 102}, {"smiles": "Cc1[nH]c2ccccc2c1CCNC(=O)c1cccs1", "note": "[N-[2-(2-methyl-1H-indol-3-yl)ethyl]-2-thiophenecarboxamide]", "H1.0 immunofluorescence intensity": 92.8}, {"smiles": "OCC1NC(CO)C(O)C1O", "note": "[(2R,5R)-Bis(hydroxymethyl)-(3R,4R)-dihydroxypyrrolidine]", "H1.0 immunofluorescence intensity": 84.7}, {"smiles": "NC(=O)c1ncn(C2OC(CO)C(O)C2O)c1O", "note": "(centres undefined) [Mizoribine]", "H1.0 immunofluorescence intensity": 89.3}, {"smiles": "CC1OC(Oc2c(-c3ccc(O)c(O)c3)oc3cc(O)cc(O)c3c2=O)C(O)C(O)C1O", "note": "(centres undefined) [Quercitrin]", "H1.0 immunofluorescence intensity": 99.1}, {"smiles": "CCCN(CCC)C(=O)C(CCC(=O)O)NC(=O)c1ccccc1", "note": "(centres undefined) [Proglumide]", "H1.0 immunofluorescence intensity": 88}, {"smiles": "Cn1cnc2cc3c(Nc4cccc(Br)c4)ncnc3cc21", "H1.0 immunofluorescence intensity": 117}, {"smiles": "O=c1[nH]c2cc(C(F)(F)F)ccc2n1-c1cc(C(F)(F)F)ccc1O", "H1.0 immunofluorescence intensity": 98.4}, {"smiles": "O=c1cc(-c2ccc(O)cc2)oc2cc(O)c(C3OC(CO)C(O)C(O)C3O)c(O)c12", "note": "(centres undefined) [Isovitexin]", "H1.0 immunofluorescence intensity": 88.1}, {"smiles": "CN(c1ccccc1CNc1nc(Nc2ccc3c(c2)CC(=O)N3)ncc1C(F)(F)F)S(C)(=O)=O", "H1.0 immunofluorescence intensity": 126}, {"smiles": "Cc1ccc(F)c(NC(=O)Nc2ccc(-c3cccc4[nH]nc(N)c34)cc2)c1", "H1.0 immunofluorescence intensity": 101}, {"smiles": "COc1cc2ncn(-c3cc(OCc4ccc(S(C)(=O)=O)cc4)c(C(N)=O)s3)c2cc1OC", "note": "[Polo-like Kinase Inhibitor I]", "H1.0 immunofluorescence intensity": 112}, {"smiles": "CN(C)CCC(c1ccc(Br)cc1)c1ccccn1.O=C(O)C=CC(=O)O", "note": "(single isomer, unassigned; (+)) [(+)-Brompheniramine maleate]", "H1.0 immunofluorescence intensity": 102}, {"smiles": "CC1(NC(=O)CBr)CCC(C(C)(C)NCC(O)COc2cccc3[nH]ccc23)CC1", "note": "(racemic)", "H1.0 immunofluorescence intensity": 103}, {"smiles": "CC1=C(C)C(=O)C(CCCCC#CCCCC#CCO)=C(C)C1=O", "note": "[Docebenone]", "H1.0 immunofluorescence intensity": 110}, {"smiles": "COc1ccc(Cl)cc1C(=O)NCCc1ccc(S(=O)(=O)NC(=O)NC2CCCCC2)cc1", "note": "[Glibenclamide]", "H1.0 immunofluorescence intensity": 90.3}, {"smiles": "CC#CC1(O)CCC2C3CCC4=CC(=O)CCC4=C3C(c3ccc(N(C)C)cc3)CC21C", "note": "(centres undefined) [Mifepristone]", "H1.0 immunofluorescence intensity": 102}, {"smiles": "CC1(C)CCCC2(C)C1CCC1(C)OC(=O)CC12", "note": "[(3aR)-(+)-Sclaerolide]", "H1.0 immunofluorescence intensity": 84.9}, {"smiles": "CCC=CCC=CCC=CCC=CCC=CCC=CCCC(=O)OC(COCCCCCCCCCCCCCCCC)COP(=O)([O-])OCC[N+](C)(C)C", "note": "(centres undefined)", "H1.0 immunofluorescence intensity": 101}, {"smiles": "CCOC(=O)c1cnc2c(cnn2CC)c1NN=C(C)C.Cl", "note": "[Etazolate hydrochloride]", "H1.0 immunofluorescence intensity": 99.5}, {"smiles": "COC(=O)[C@H](Cc1ccc([N+](=O)[O-])cc1)NC(=O)c1cccc2ccccc12", "note": "[methyl (2S)-2-(1-naphthoylamino)-3-(4-nitrophenyl)propanoate]", "H1.0 immunofluorescence intensity": 101}, {"smiles": "CNCC(O)c1cccc(O)c1.Cl", "note": "(centres undefined) [Phenylephrine hydrochloride]", "H1.0 immunofluorescence intensity": 94.3}, {"smiles": "COc1cc2nc(N3CCN(C(=O)C4=CC5C=CC4CC5)CC3)nc(N)c2cc1OC", "note": "(centres undefined) [Prazobind]", "H1.0 immunofluorescence intensity": 93.2}, {"smiles": "CCC(C)SSc1ncc[nH]1", "note": "(centres undefined) [2-(sec-butyldisulfanyl)-1H-imidazole]", "H1.0 immunofluorescence intensity": 107}, {"smiles": "CC[C@H](NC(=O)c1c(O)c(-c2ccccc2)nc2ccccc12)c1ccccc1", "H1.0 immunofluorescence intensity": 107}, {"smiles": "Cc1ccc(-c2ncc(Cl)cc2-c2ccc(S(C)(=O)=O)cc2)cn1", "note": "[Etoricoxib]", "H1.0 immunofluorescence intensity": 92.2}, {"smiles": "CC(NC(=O)C(C#N)=Cc1ccc(O)c(O)c1)c1ccccc1", "note": "(centres undefined) [Tyrphostin AG 835]", "H1.0 immunofluorescence intensity": 114}]}]}
